Here are results for eight compounds from PubChem BioAssay (NCI).

What all share (assay): NCI-60 one-dose screen, 48 h (100 = growth as untreated, 0 = no growth, -100 = all killed)
The subject of one experiment is NCI-H23 lung. The following applies: 10 µM unless noted.
Another experiment deals with NCI-H226 lung. The following applies: 10 µM unless noted.
A further experiment concerns NCI-H322M lung. The following applies: 10 µM unless noted.
For the next experiment, the system named is HOP-62 NSCLC. The following applies: 10 µM unless noted.
For the next experiment, the system named is NCI-H460 lung. The following applies: 10 µM unless noted.
Another experiment has as its system HOP-92 NSCLC. The following applies: 10 µM.
The next experiment has as its system NCI-H522 lung. The following applies: 10 µM unless noted.
The next experiment has as its system A549/ATCC NSCLC. The following applies: 10 µM unless noted.
For another experiment, the system named is 786-0 renal. The following applies: 10 µM unless noted.
Another experiment relates to COLO 205 colon. The following applies: 10 µM unless noted.
For the next experiment, the system named is DU-145 prostate. The following applies: 10 µM unless noted.
The test system of the next experiment is K-562 leukemia. The following applies: 10 µM unless noted.
In the next experiment the test system is MALME-3M melanoma. The following applies: 10 µM unless noted.
The subject of a further experiment is MDA-MB-231 breast. The following applies: 10 µM unless noted.
A further experiment relates to RXF 393 renal. The following applies: 10 µM unless noted.
The test system of the next experiment is SF-268 CNS. The following applies: 10 µM unless noted.
The next experiment deals with SF-295 CNS. The following applies: 10 µM unless noted.
The test system of the next experiment is SF-539 CNS. The following applies: 10 µM unless noted.
Another experiment deals with UACC-257 melanoma. The following applies: 10 µM unless noted.

Structures are written as SMILES. The panel holds about 83,000 compounds, 20% with a hit somewhere; the sample as a whole holds those more often.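 Step 1: grow cells in 96-well plates. Step 2: add test compound at a single concentration. Step 3: incubate 48 h. Step 4: record percent growth.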 Unmarked numbers belong to inactive results. Activity calls are given as the source filed them. How the source made its calls: active means growth percent below 10; inactive means the rest.

For the compound `Cc1ccc(-n2cc(/C=N/NC(=O)c3nc(N)n[nH]3)c(-c3ccc(S(C)(=O)=O)cc3)n2)cc1`, the growth in the experiment with NCI-H23 lung was 96.6%; in the experiment on NCI-H226 lung, 102%; in the experiment with NCI-H322M lung it was 104%; in the experiment on HOP-62 NSCLC, 98.6%; in the experiment on NCI-H460 lung it was 103%; in the experiment with HOP-92 NSCLC, 94.2%. Further, the growth in the experiment on NCI-H522 lung was 92.3%; in the experiment with A549/ATCC NSCLC, 104%; in the experiment with 786-0 renal, 98.6%; with COLO 205 colon, 105%; in the experiment on DU-145 prostate it was 100%; in the experiment on K-562 leukemia it was 52.7%. Moreover, the growth in the experiment with MALME-3M melanoma is 85.3%; in the experiment on MDA-MB-231 breast it was 96%; with RXF 393 renal it was 117%; with SF-268 CNS, 99.4%; in the experiment on SF-295 CNS, 104%; with SF-539 CNS it was 99.7%. In the experiment with UACC-257 melanoma, the growth is 99.3%.

As to `COc1ccc(-n2c(/C=C3\C(=O)Nc4ccccc43)ccc2CO)cc1`, the growth in the experiment on NCI-H23 lung was 104%; in the experiment on NCI-H226 lung, 95.3%; with NCI-H322M lung it was 104%; in the experiment with HOP-62 NSCLC it was 95.1%; with NCI-H460 lung, 113%; in the experiment on HOP-92 NSCLC, 91.5%. The growth in the experiment with NCI-H522 lung is 89.6%; in the experiment on A549/ATCC NSCLC, 97%; in the experiment with 786-0 renal, 99.1%; with COLO 205 colon it was 114%; with DU-145 prostate, 106%; in the experiment with K-562 leukemia it was 90.9%. The growth was 72.2% in the experiment on MALME-3M melanoma; 95% with MDA-MB-231 breast; 99.7% in the experiment on RXF 393 renal; 99.2% in the experiment with SF-268 CNS; 105% in the experiment on SF-295 CNS; 97.5% in the experiment on SF-539 CNS. Further, in the experiment on UACC-257 melanoma, the growth is 105%.

`CCCCc1nc(/C=N/Nc2nc(Nc3ccccc3)nc(Nc3ccc(S(N)(=O)=O)cc3)n2)c(Cl)[nH]1`: the growth was 101% in the experiment on NCI-H23 lung; 99% in the experiment on NCI-H226 lung; 99.1% in the experiment with NCI-H322M lung; 101% in the experiment with HOP-62 NSCLC; 100% in the experiment on NCI-H460 lung; 60.1% in the experiment with HOP-92 NSCLC. The growth in the experiment on NCI-H522 lung was 41.9%; with A549/ATCC NSCLC it was 108%; in the experiment with 786-0 renal, 95.3%; with COLO 205 colon it was 72%; with DU-145 prostate, 84.6%; with K-562 leukemia, 38%. Also, the growth in the experiment with MALME-3M melanoma was 99.7%; with MDA-MB-231 breast it was 67%; in the experiment with RXF 393 renal it was 117%; in the experiment on SF-268 CNS, 65.9%; in the experiment on SF-295 CNS, 102%; in the experiment on SF-539 CNS it was 81.2%. The growth in the experiment with UACC-257 melanoma was 108%.

Take `CCN1CCN(Cc2ccc(C(=O)Nc3ccc(C)c(Oc4ccc(-c5[nH]nc6ncnc(N)c56)cc4)c3)cc2C(F)(F)F)CC1`: the growth was 93.2% in the experiment on NCI-H23 lung; 85.8% with NCI-H226 lung; 99% in the experiment with NCI-H322M lung; 103% in the experiment with HOP-62 NSCLC; 106% with NCI-H460 lung; 70.3% in the experiment with HOP-92 NSCLC. The growth in the experiment on NCI-H522 lung is 101%; in the experiment on A549/ATCC NSCLC it was 96.6%; in the experiment on 786-0 renal it was 69.4%; in the experiment with COLO 205 colon, 56.7%; in the experiment with DU-145 prostate, 98.6%; in the experiment with K-562 leukemia, 3.44% (active). Moreover, the growth in the experiment with MALME-3M melanoma was 22.8%; with MDA-MB-231 breast it was 82.7%; in the experiment with RXF 393 renal, 44.3%; in the experiment with SF-268 CNS it was 90.5%; with SF-295 CNS, 78.8%; in the experiment with SF-539 CNS, 55.6%. In addition, the growth in the experiment on UACC-257 melanoma was 71.9%.

`C[C@H](CCC(=O)NCc1ccc(C(=O)Nc2ccccc2N)cc1)[C@H]1CC[C@H]2[C@@H]3[C@@H](O)C[C@@H]4C[C@H](O)CC[C@]4(C)[C@H]3CC[C@]12C`: the growth in the experiment on NCI-H23 lung was 66.7%; with NCI-H226 lung it was 57.1%; in the experiment with NCI-H322M lung, 79%; with HOP-62 NSCLC, 58.3%; with NCI-H460 lung, 60.8%; in the experiment with HOP-92 NSCLC, 69.1%. Moreover, the growth in the experiment with NCI-H522 lung was 37.8%; in the experiment with A549/ATCC NSCLC, 90.3%; with 786-0 renal, 71.4%; in the experiment on COLO 205 colon, 65.2%; in the experiment with DU-145 prostate it was 84.1%; in the experiment on K-562 leukemia, 30.6%. For the same compound, the growth was 45% in the experiment on MALME-3M melanoma; 49.2% with MDA-MB-231 breast; 55.3% in the experiment with RXF 393 renal; 52.6% in the experiment on SF-268 CNS; 69.1% in the experiment on SF-295 CNS; 55.6% in the experiment with SF-539 CNS. Also, the growth with UACC-257 melanoma is 63.7%.

As to `CNC(=O)c1cc(N2CCc3cc(NC(=O)Nc4ccc(Cl)c(C(F)(F)F)c4)ccc32)ccn1`, the growth in the experiment with NCI-H23 lung is 56.1%; in the experiment on NCI-H226 lung, 77.2%; with NCI-H322M lung, 87.1%; in the experiment on HOP-62 NSCLC, 85.1%; with NCI-H460 lung it was 38%; with HOP-92 NSCLC it was 68%. The growth was 50% in the experiment on NCI-H522 lung; 49.2% in the experiment on A549/ATCC NSCLC; 49.7% with 786-0 renal; 58% in the experiment on COLO 205 colon; 63.6% in the experiment on DU-145 prostate; 33.7% with K-562 leukemia. In addition, the growth in the experiment on MALME-3M melanoma is 64.5%; with MDA-MB-231 breast it was 67.2%; in the experiment on RXF 393 renal it was -8.94% (active); in the experiment with SF-268 CNS, 70.1%; in the experiment with SF-295 CNS, 26.5%; in the experiment on SF-539 CNS, 48.8%. The growth in the experiment with UACC-257 melanoma was 72.7%.

With `CC1=NC2=NN3C(=NN2C(c2ccccc2)=C1)N=NC(c1ccc(Br)cc1)=C3c1ccc(Br)cc1`, the growth in the experiment with NCI-H23 lung was 105%; in the experiment with NCI-H226 lung it was 102%; with NCI-H322M lung, 101%; with HOP-62 NSCLC, 102%; with NCI-H460 lung it was 112%; in the experiment with HOP-92 NSCLC, 110%. The growth in the experiment on NCI-H522 lung is 98.5%; with A549/ATCC NSCLC, 109%; in the experiment with 786-0 renal it was 107%; with COLO 205 colon, 112%; in the experiment on DU-145 prostate it was 112%; in the experiment with K-562 leukemia, 96.9%. The growth with MALME-3M melanoma is 53.6%; in the experiment on MDA-MB-231 breast, 95.7%; in the experiment on RXF 393 renal, 138%; in the experiment with SF-268 CNS, 102%; with SF-295 CNS it was 106%; in the experiment on SF-539 CNS, 97.2%. Besides, the growth in the experiment on UACC-257 melanoma was 109%.

With `NS(=O)(=O)c1ccc(Nc2nc(N/N=C/c3c[nH]c4ccccc34)nc(Nc3ccccc3)n2)cc1`, the growth in the experiment on NCI-H23 lung is 47.1%; in the experiment with NCI-H226 lung, 42%; with NCI-H322M lung it was 54.4%; in the experiment on HOP-62 NSCLC it was 63.8%; in the experiment on NCI-H460 lung it was 41.2%; in the experiment with HOP-92 NSCLC it was 61.4%. The growth is 31.6% with NCI-H522 lung; 78.3% with A549/ATCC NSCLC; 41.8% in the experiment on 786-0 renal; 40.9% in the experiment with COLO 205 colon; 43.4% in the experiment with DU-145 prostate; 23% with K-562 leukemia. The growth in the experiment with MALME-3M melanoma was 46.1%; in the experiment with MDA-MB-231 breast it was 48.8%; in the experiment with RXF 393 renal it was -25.2% (active); in the experiment with SF-268 CNS, 59.2%; with SF-295 CNS it was 31.5%; in the experiment with SF-539 CNS, 47.6%. Moreover, in the experiment with UACC-257 melanoma, the growth was 63.1%.
